# Laboratory results as given in PubChem BioAssay AID602123 (The Scripps Research Institute Molecular Screening Center, 2011).
# About 1,500 (0.42%) of roughly 360,000 compounds were called active. Shown is part of a subset that was picked to be rich in actives. Values without a mark were called inactive. Cut-off read from the data, not from the text of the source: active = inhibition above about 13% (passing the limit was not always enough); inactive = the rest.
# Target: Lon protease (Escherichia coli (strain K12)) (UniProt P0A9M0)
# Sequence (P0A9M0 whole entry, looked up): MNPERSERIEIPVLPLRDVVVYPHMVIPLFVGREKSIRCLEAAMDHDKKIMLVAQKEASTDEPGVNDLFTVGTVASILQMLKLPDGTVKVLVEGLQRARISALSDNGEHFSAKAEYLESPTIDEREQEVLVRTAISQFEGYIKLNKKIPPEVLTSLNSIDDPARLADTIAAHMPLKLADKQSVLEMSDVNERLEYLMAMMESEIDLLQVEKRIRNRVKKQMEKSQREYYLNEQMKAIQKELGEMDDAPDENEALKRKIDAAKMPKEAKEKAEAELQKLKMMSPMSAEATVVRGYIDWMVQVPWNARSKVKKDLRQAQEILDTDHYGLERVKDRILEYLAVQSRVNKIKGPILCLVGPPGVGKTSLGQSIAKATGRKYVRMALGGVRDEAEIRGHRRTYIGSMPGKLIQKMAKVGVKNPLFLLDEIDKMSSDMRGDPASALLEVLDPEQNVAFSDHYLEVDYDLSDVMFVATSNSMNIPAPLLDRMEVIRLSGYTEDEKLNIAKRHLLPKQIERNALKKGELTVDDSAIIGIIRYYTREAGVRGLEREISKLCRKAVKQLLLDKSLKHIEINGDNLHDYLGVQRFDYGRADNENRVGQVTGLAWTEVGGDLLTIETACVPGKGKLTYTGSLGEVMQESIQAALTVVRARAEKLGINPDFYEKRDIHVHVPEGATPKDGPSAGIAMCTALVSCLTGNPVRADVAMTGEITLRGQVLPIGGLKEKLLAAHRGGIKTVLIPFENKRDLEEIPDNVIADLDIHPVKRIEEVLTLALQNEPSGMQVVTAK
# Assay: inhibitors of E. coli Lon protease, primary screen, biochemical, fluorescence polarization (AID 602123);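 note: 0% = enzyme with probe and DMSO and 100% = no enzyme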
# Settings: purified E. coli Lon protease, at 7.94 µM, hits give high values
row,SMILES,inhibition
1,O=S(=O)(/N=C(/Nc1ccccc1)c1ccccc1)c1cccs1,5.92%
2,CCCN1C(=O)C(NC(C)=O)c2cc(OC)ccc21 (stereo not drawn),16.3% (active)
3,COc1cc(OC)c2ccc(=O)oc2c1C(CCN1CCN(c2ccccc2)CC1)c1ccc2c(c1)OCO2 (stereo not drawn),-2.01%
4,O=C(NCCOc1cccnc1)c1ccc(OC2CCN(Cc3ccccn3)CC2)cc1,6.74%
5,Cc1cc(C)n(Cc2cnc(N3CCOCC3)s2)n1,-9.37%
6,CN1c2ccc(C=O)c3c(C=O)ccc(c23)N(C)C1(C)C,117% (active)
7,Cc1ccn(C(CC(=O)c2ccc(Br)cc2)C(=O)O)n1 (stereo not drawn),5.2%
8,COc1ccc(OC)c(NC(=O)Cc2cccs2)c1,32.4% (active)
9,CCCC(=O)OCC(=O)Nc1cc(Cl)ccc1[N+](=O)[O-],5.89%
10,COCCOC(=O)c1sc(=S)n(CCOC)c1N,18.6% (active)
11,Cc1cc(OCCN2CCCC2)cc(C(C)C)c1,3.29%
12,C/C(CC(O)(/C=N/O)c1ccccc1)=N\O (stereo not drawn),-3.3%
13,CCN1CCN(C2CCCCC2NS(=O)(=O)c2ccc(Cl)cc2)CC1 (stereo not drawn),-11.9%
14,Cc1cccc(C)c1N1CCN(S(=O)(=O)N2CCOCC2)CC1,21.5% (active)
15,COc1ccc(N2CCN(S(=O)(=O)CCNC(=O)C34CC5CC(CC(C5)C3)C4)CC2)cc1,-6.65%
16,CSc1ccccc1NC(=O)Cc1ccc(Br)cc1,3.49%
17,c1ccc(-c2ccc3c(c2)NC(C2Nc4cc(-c5ccccc5)ccc4O2)O3)cc1 (stereo not drawn),-3.71%
18,CCOC(=O)N1CCN(C(=O)C[C@@H]2C[C@@]3(C(=O)OC)CCCCC=C3N(CCC3=CCCCC3)C2=O)CC1,4.15%
19,Cc1cccc(N(Cc2ccccc2)C(=O)c2ccccc2F)c1,0.91%
20,COCCN(C(=O)c1ccccc1F)c1c(N)n(Cc2ccccc2)c(=O)[nH]c1=O,2.64%
21,O=C1c2cccc3c([N+](=O)[O-])ccc(c23)C(=O)N1CC1CCCO1 (stereo not drawn),25.4% (active)
22,Cc1ccc(C(=O)OCC(=O)NCc2cc(C)c(O)c(C)c2)cc1S(=O)(=O)N1CCCCC1,-7.17%
23,O=C1c2ccccc2C(=O)c2c1cccc2N1CCN(CCO)CC1,17.6% (active)
24,CC(C)n1c(O)c(N=Nc2ccccn2)c2ccccc21,-4.1%
25,CCNc1nc(N)nc(-c2cc(Cl)ccc2OC)n1,-13.4%

row,SMILES,inhibition
1,CC(C)(O)C1=C[N+](=O)CC=C1,-1.32%
2,CCCCCCSc1nsc(N)n1,-2.31%
3,O=C(COC(=O)CCc1c[nH]c(=O)[nH]1)Nc1ccccc1Cl,25.7% (active)
4,O=C1C2C3C=CC(C4CC34)C2C(=O)N1/N=C/c1ccc(-c2ccccc2[N+](=O)[O-])o1 (stereo not drawn),15.8% (active)
5,Oc1ccc(N=Cc2sc3ccccc3c2Cl)cc1,32.3% (active)
6,O=C(C1=C(O)C(=O)N(c2ncccn2)C1c1cccs1)c1ccco1 (stereo not drawn),44.3% (active)
7,COC(=O)Nc1ccc(S(=O)(=O)N2CCN(CCN3C(=O)C4C5C=CC(C5)C4C3=O)CC2)cc1 (stereo not drawn),-1.58%
8,NC(=O)c1ccc(NC(=O)COC(=O)c2c3c(nc4ccccc24)/C(=C\c2ccc4c(c2)OCO4)CCC3)cc1,183% (active)
9,Cn1nc(C(F)(F)F)c2cc(NC(=O)OCC(C)(C)C)sc21,-3.72%
10,C=CCSc1ccc(S(=O)(=O)N2CCN(C)CC2)cn1,2.87%
11,Cc1cc(NS(=O)(=O)c2ccc(NC(=S)NC(=O)c3ccc(F)cc3Cl)cc2)no1,2.44%
12,C=CCc1cccc2cc(C(=O)Nc3ccc(NC(C)=O)cc3)c(=O)oc12,-3.06%
13,O=c1oc2ccccc2c(CNc2ccccc2)c1[N+](=O)[O-],-5.51%
14,Cc1cc2c(cc1C)[n+](C)cn2CC(O)COCC1CC=CCC1 (stereo not drawn),4.81%
15,O=C(Nc1ccc(F)c(Cl)c1)C1CCN(S(=O)(=O)c2cccnc2)CC1,1.53%
16,O=C(NCCc1ccco1)C(=O)NCCC1CCCCN1S(=O)(=O)c1ccccc1 (stereo not drawn),0.36%
17,CCOC(=O)C(C(=O)c1ccccc1)C(c1ccccc1)c1nccc2ccccc12 (stereo not drawn),-5.25%
18,CCN(CC(=O)NCc1ccc(Cl)cc1)C(=O)CSc1ccccc1,-3.84%
19,O=C(C1CCN(S(=O)(=O)Cc2ccccc2)CC1)N1CCCc2ccccc21,-0.35%
20,CC1(C)OC(=O)C(=CNC(CO)C(=O)O)C(=O)O1 (stereo not drawn),17.8% (active)
21,COc1ccc(NCc2nnc(SCc3ccccc3)n2-c2ccc(OC)cc2)cc1,-3.02%
22,CSCCC(NS(=O)(=O)/C=C/c1ccccc1)C(=O)N1CCC(C)CC1 (stereo not drawn),-1.94%
23,COCCn1c(N)c(NCc2ccccc2)c(=O)[nH]c1=O,31.1% (active)
24,CCCCOCCCNC(=O)C[C@@H]1C[C@@]2(C(=O)OC)CCCCC=C2N(CCC2=CCCCC2)C1=O,14.4% (active)
25,CC(C(=O)NC1CCCC1)N1CCN(S(=O)(=O)c2ccccc2Cl)CC1 (stereo not drawn),17.4% (active)

row,SMILES,inhibition
1,COC(=O)C1=C(C(=O)c2ccc(C)cc2)C(c2ccccc2)n2nnnc2N1 (stereo not drawn),-7.42%
2,COc1ccc(CCNC(=O)Cn2c(=O)n(CC3CCCO3)c(=O)c3ccccc32)cc1OC (stereo not drawn),-3.69%
3,Cc1ccc(C(=O)O)c(NC=O)c1OCc1ccccc1,-0.93%
4,CCOC(=O)N1CCN(C(=O)c2cn(C)c3ccc(S(=O)(=O)N(CC)CC)cc3c2=O)CC1,1.34%
5,C/C(CC(=O)Nc1ccc(Cl)cc1)=N\NC(=O)C(=O)NCCO,-5.9%
6,O=C1C(Sc2cccc(F)c2)=C[C@@]2(O)CC[C@@H](O)[C@]1(Sc1cccc(F)c1)[C@H]2O,-1.25%
7,COc1ccc(-c2csc(C(O)c3cccc(Cl)c3)n2)cn1 (stereo not drawn),-11.3%
8,CC(=O)N1CC(C)c2scc(C)[n+]2-c2ccccc21 (stereo not drawn),20.3%
9,O=C1CCC(=O)N1c1ccc(NCCc2ccccc2F)c([N+](=O)[O-])c1,0.67%
10,COc1ccc(C)cc1S(=O)(=O)Nc1cc2c3c(c1)CCC(=O)N3CCC2,0.26%
11,CCn1cc(C(=O)NCCCN2CCCCCC2)c(=O)c2cc(S(=O)(=O)N3CCc4ccccc4C3)ccc21,1.65%
12,Cc1ccc(CCNC(=O)c2ccc3nc4ccccc4c(=O)n3c2)cc1,4.65%
13,CC1CC(=S)Nc2ccccc2N1Cc1ccccc1 (stereo not drawn),6.5%
14,COc1ccc(Cl)cc1-n1c(C)cc(C(=O)OCC(=O)N2CC(=O)Nc3ccccc32)c1C,7.08%
15,Cc1cccc(C)c1N1CCN(S(=O)(=O)N2CCCCC2)CC1,2.21%
16,O=C(COC(=O)Cn1cnc2ccccc21)Nc1cccc2c1C(=O)c1ccccc1C2=O,49.2% (active)
17,COC(=O)[C@]12CCCCC=C1N(CCC1=CCCCC1)C(=O)[C@H](CC(=O)NCC1CCCCC1)C2,-2.93%
18,COc1cc(NC(=O)Nc2ccc(C)cc2)cc([N+](=O)[O-])c1,-13%
19,COc1ccc(CC(=O)N2N=C(C)CC2(O)C(F)(F)F)cc1 (stereo not drawn),-7.36%
20,COCCNC(=O)Nc1ccc2nc(-c3ccco3)c(-c3ccco3)nc2c1,25.9% (active)
21,C/C(=N\NC(=O)NC1CCCCC1)c1ccc(OC(F)F)cc1OC(F)F,-5.36%
22,CC1(C)C(c2cccs2)=[N+]([O-])C2(CCCCC2=O)N1O (stereo not drawn),-3.06%
23,COc1cc(OC)cc(C(=O)NNC(=O)Cc2cccs2)c1,-9.81%
24,Cc1cnc(CN(C)C(=O)C2CCC(=O)N(CCc3cccc(F)c3)C2)[nH]1 (stereo not drawn),0.28%
25,CCCCCCCCOC1OC(CO)C(O)C(O)C1NC(C)=O (stereo not drawn),5.86%

row,SMILES,inhibition
1,C[C@@H]1CN([C@H](C)CO)C(=O)CCCn2nncc2CO[C@@H]1CN(C)C(=O)OCc1ccccc1,-12.2%
2,COCC(C)NC(=O)CSc1nc2nn(-c3ccccc3)c(=O)c-2c2n1CCCCC2 (stereo not drawn),8.05%
3,COc1ccc(CNCCCO)cc1OC,8.73%
4,Cc1ccc(C=O)c([B-](F)(F)F)c1,-1.79%
5,O=C(CCCn1c(=O)c2sccc2n(CC(=O)NCC2CCCO2)c1=O)NCc1ccco1 (stereo not drawn),-1.12%
6,COc1ccc(S(=O)(=O)N2CCOCC2)cc1NC(=O)CSc1cc(C)ccc1C,-9.45%
7,CCN(CC(=O)Nc1ccc2c(c1)OCO2)S(=O)(=O)c1ccccc1,7.87%
8,COC(=O)c1cccc(N(C(=O)c2ccco2)C(C(=O)NC2CCCC2)c2ccco2)c1 (stereo not drawn),-3.87%
9,CC(=O)c1cccc(OCC(=O)OCC(=O)Nc2cc(S(=O)(=O)N3CCCCC3)ccc2C)c1,7.88%
10,CCN(CC(=O)NC1CCS(=O)(=O)C1)c1nc(-c2cccnc2)nc2ccccc12 (stereo not drawn),-4.31%
11,COc1ccc(-c2cc3nc(NCCOc4ccccc4)ccn3n2)cc1,5.17%
12,COC(=O)c1cc(NC(=O)c2cc(C(C)(C)C)nn2Cc2cccc(C)c2)ccc1N1CCOCC1,7.4%
13,CCOc1ccc(CCN2C(=S)N([C@@H](CC(C)C)CN3CCC[C@@H]3CN3C(=S)NC[C@@H]3Cc3ccc(O)cc3)C[C@@H]2Cc2ccc(O)cc2)cc1,1.84%
14,COc1ccc(C2C(C#N)=C(N)Oc3cc(N)ccc32)cc1OC (stereo not drawn),-24.5%
15,O=C(COC(=O)c1ccc2c(c1)OCCO2)NCc1ccccc1Cl,6.26%
16,CC(C)NC(=O)N1Cc2cc(C(=O)NCC(F)(F)F)nc(-c3cccc(-c4cc5ccccc5o4)c3)c2[C@@H]1CCO,1.84%
17,CCc1ccc(CN2C(=O)c3ccccc3C2C(=O)NCC2CCCO2)cc1 (stereo not drawn),-0.17%
18,O=C(CSc1n[nH]c(-c2cccs2)n1)N1CCCCC1,0.33%
19,O=C(Nc1cccc2ccccc12)c1[nH]c(-c2ccccc2)c2c1C(=O)N(C1CC1)C2=O,-8.53%
20,CCOCCN(C=O)c1cccc(OC)c1,32.6% (active)
21,CSc1ccc(C(=O)C2CCCN(C(=O)c3ccc(C)nc3)C2)cc1 (stereo not drawn),-8.1%
22,Cc1ccc(S(=O)(=O)CCC(=O)OCC(=O)N(C)Cc2ccccc2)cc1,5.85%
23,Cc1cccn2c(CNCC(C)Oc3cccnc3)c(C(=O)N3CCOCC3)nc12 (stereo not drawn),-6.22%
